This is an account of results in PubChem BioAssay (NCI).

This is part of a sample that, as a whole, favours compounds with a hit. Of some 83,000 tested, about 20% had one in any assay.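 Each cell line was grown in a 96-well plate and treated with one concentration of compound for 48 hours. Values below 10 were considered active.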 Unmarked numbers belong to inactive results. Calls of active or inactive are those of the source.

Common to all, as to assay: NCI-60 one-dose screen, 48 h (100 = growth as untreated, 0 = no growth, -100 = all killed)
One assay has as its system SR leukemia. The settings on record: 10 µM.
The subject of a further assay is RPMI-8226 leukemia. To be noted: 10 µM.
For another assay, the system named is OVCAR-5 ovarian. To be noted: 10 µM.
The next assay deals with OVCAR-4 ovarian. The settings on record: 10 µM.
Another assay concerns SK-OV-3 ovarian. To be noted: 10 µM.
The next assay relates to IGROV1 ovarian. The settings on record: 10 µM.
A further assay relates to OVCAR-3 ovarian. To be noted: 10 µM.
Another assay relates to HS 578T breast. The settings on record: 10 µM.
The subject of the next assay is NCI/ADR-RES ovarian. To be noted: 10 µM.
The subject of the next assay is T-47D breast. The settings on record: 10 µM.
The subject of the next assay is BT-549 breast. The settings on record: 10 µM.
A further assay concerns MDA-MB-435 melanoma. To be noted: 10 µM.
A further assay relates to SW-620 colon. The settings on record: 10 µM.
A further assay deals with MCF7 breast. The settings on record: 10 µM unless noted.
The next assay deals with HCT-116 colon. The settings on record: 10 µM.
A further assay deals with HCC-2998 colon. To be noted: 10 µM.
Another assay relates to KM12 colon. The settings on record: 10 µM.
Another assay concerns OVCAR-8 ovarian. The settings on record: 10 µM.

As to `N#C/C(=C\c1cc(O)c(O)c(O)c1)C(N)=O`, the growth in the assay with SR leukemia is 72.9%; with RPMI-8226 leukemia, 19.6%; in the assay with OVCAR-5 ovarian it was 98.2%; in the assay with OVCAR-4 ovarian, 45.7%; with SK-OV-3 ovarian it was 110%; in the assay with IGROV1 ovarian, 122%. Moreover, the growth is 107% in the assay with OVCAR-3 ovarian; 110% in the assay on HS 578T breast; 102% in the assay on NCI/ADR-RES ovarian; 110% in the assay with T-47D breast; 96.5% in the assay with BT-549 breast; 89.4% with MDA-MB-435 melanoma. Further, the growth in the assay on SW-620 colon was 116%; with MCF7 breast, 100%; in the assay on HCT-116 colon it was 92.8%; in the assay with HCC-2998 colon it was 98.3%; in the assay on KM12 colon, 103%.

Regarding `CCCCOC(=O)c1ccc(C(C)C)cc1`, the growth in the assay with SR leukemia is 102%; with OVCAR-8 ovarian it was 106%; in the assay on OVCAR-5 ovarian, 102%; with OVCAR-4 ovarian, 102%; with SK-OV-3 ovarian, 90.4%; with IGROV1 ovarian, 100%. The growth in the assay on OVCAR-3 ovarian is 106%; in the assay with HS 578T breast, 108%; in the assay with NCI/ADR-RES ovarian, 97.3%; in the assay on T-47D breast, 88.7%; in the assay with BT-549 breast it was 92.1%; in the assay with MDA-MB-435 melanoma it was 103%. The growth is 111% with SW-620 colon; 94.9% in the assay on MCF7 breast; 85.4% in the assay on HCT-116 colon; 107% with HCC-2998 colon; 104% in the assay with KM12 colon.

As for `C/C=C/CC(C)C(O)C1C(=O)NC(CC)C(=O)N(C)CC(=O)N(C)C(CC(C)C)C(=O)NC(C(C)C)C(=O)N(C)C(CC(C)C)C(=O)NC(C)C(=O)NC(C)C(=O)N(C)C(CC(C)C)C(=O)N(C)C(CC(C)C)C(=O)N(C)C(C(C)C)C(=O)N1C` (centres undefined), the growth in the assay on SR leukemia is -0.0306% (active); in the assay on OVCAR-8 ovarian, 38.1%; with OVCAR-5 ovarian, 32%; with OVCAR-4 ovarian it was 29.9%; with SK-OV-3 ovarian, 40.4%; in the assay on IGROV1 ovarian, 43.9%. For the same compound, the growth is 17.4% in the assay on OVCAR-3 ovarian; 45.8% in the assay on HS 578T breast; 31.9% with NCI/ADR-RES ovarian; 23.2% in the assay with T-47D breast; -14.4% (active) in the assay with BT-549 breast; -6.76% (active) in the assay with MDA-MB-435 melanoma. Moreover, the growth with SW-620 colon was 31.3%; in the assay on MCF7 breast, 18.7%; in the assay with HCT-116 colon, 8.61% (active); in the assay on HCC-2998 colon, 1.86% (active); with KM12 colon it was 17.7%.

For `O=C(O)CCC(NC(=O)OCc1ccccc1)C(=O)O` (centres undefined), the growth with SR leukemia was 97.5%; in the assay on RPMI-8226 leukemia it was 107%; with OVCAR-5 ovarian, 105%; in the assay with OVCAR-4 ovarian, 106%; in the assay on SK-OV-3 ovarian it was 82.4%; in the assay on OVCAR-3 ovarian it was 103%. Besides, the growth in the assay with HS 578T breast is 107%; in the assay on NCI/ADR-RES ovarian, 107%; with T-47D breast, 98.5%; in the assay on BT-549 breast it was 119%; in the assay with MDA-MB-435 melanoma it was 104%; in the assay on SW-620 colon, 101%. Also, the growth in the assay with MCF7 breast is 93%; with HCT-116 colon, 111%; in the assay with HCC-2998 colon, 99.7%; with KM12 colon it was 105%.

In the case of `CC1(C)N=C(N)N=C(N)N1c1cccc(Br)c1`, the growth in the assay with SR leukemia was 49.4%; with RPMI-8226 leukemia it was 43.9%; in the assay with OVCAR-8 ovarian, 33.1%; with OVCAR-4 ovarian, 49.7%; in the assay with SK-OV-3 ovarian it was 44.3%; in the assay on IGROV1 ovarian it was 54.9%. Further, the growth with OVCAR-3 ovarian is 52.8%; in the assay on T-47D breast it was 80.9%; in the assay with BT-549 breast it was 46.7%; with MDA-MB-435 melanoma it was 26.3%; in the assay with SW-620 colon, 36.6%; with MCF7 breast, 23.6%. Besides, the growth in the assay on HCT-116 colon is 22.9%; with HCC-2998 colon, 23.4%; with KM12 colon, 40.6%.

Regarding `CCc1nc(N)nc(N)c1-c1ccc(Cl)cc1`, the growth with SR leukemia is 57.3%; in the assay with RPMI-8226 leukemia, 102%; in the assay on OVCAR-8 ovarian, 47.7%; in the assay with OVCAR-4 ovarian, 78.4%; in the assay with SK-OV-3 ovarian it was 84%; in the assay on OVCAR-3 ovarian it was 116%. The growth was 103% in the assay on HS 578T breast; 56.4% in the assay with NCI/ADR-RES ovarian; 100% with T-47D breast; 67.7% in the assay with BT-549 breast; 35% with MDA-MB-435 melanoma; 27.2% in the assay on SW-620 colon. For the same compound, the growth is 67.8% with MCF7 breast, 25.4% with HCT-116 colon, 75.9% in the assay with HCC-2998 colon and 82.5% with KM12 colon.

Regarding `Cc1cc(C)c(N)c(S(=O)(=O)O)c1`, the growth in the assay on SR leukemia was 81.4%; in the assay with RPMI-8226 leukemia, 92.4%; with OVCAR-8 ovarian, 104%; in the assay on OVCAR-4 ovarian, 98.9%; in the assay on SK-OV-3 ovarian, 94.6%; in the assay on IGROV1 ovarian it was 108%. Also, the growth is 113% in the assay on OVCAR-3 ovarian; 93.2% in the assay on T-47D breast; 98.9% in the assay on MDA-MB-435 melanoma; 111% in the assay with SW-620 colon; 92.1% in the assay with MCF7 breast; 93.6% with HCT-116 colon. Also, the growth is 91.2% with HCC-2998 colon and 115% in the assay on KM12 colon.

With `CC(=O)c1ccc(C(C)(C)C)cc1`, the growth with SR leukemia is 90.6%; in the assay on RPMI-8226 leukemia, 95.5%; with OVCAR-8 ovarian, 98.3%; in the assay with OVCAR-4 ovarian, 93.5%; in the assay with SK-OV-3 ovarian it was 101%; in the assay with IGROV1 ovarian it was 96.7%. In addition, the growth with OVCAR-3 ovarian was 103%; with T-47D breast it was 98.2%; with BT-549 breast, 102%; in the assay on MDA-MB-435 melanoma it was 106%; with SW-620 colon, 110%; in the assay with MCF7 breast, 94.5%. The growth with HCT-116 colon was 97.5%; in the assay on HCC-2998 colon it was 96.2%; in the assay on KM12 colon, 102%.

For `Cc1ccc(C(O)C2CC2)cc1` (centres undefined), the growth is 91.7% in the assay on SR leukemia; 94.1% with OVCAR-8 ovarian; 94% in the assay with OVCAR-5 ovarian; 105% in the assay with OVCAR-4 ovarian; 106% in the assay with SK-OV-3 ovarian; 96.8% in the assay on IGROV1 ovarian. The growth in the assay with OVCAR-3 ovarian was 106%; in the assay with HS 578T breast, 104%; with NCI/ADR-RES ovarian, 107%; in the assay on T-47D breast, 97.4%; with BT-549 breast it was 107%; in the assay with MDA-MB-435 melanoma, 103%. In addition, the growth with SW-620 colon was 100%; with MCF7 breast, 104%; in the assay on HCT-116 colon, 107%; in the assay on HCC-2998 colon it was 113%; in the assay with KM12 colon, 107%.

For `COc1cc2c(cc1O)CC[C@@H]1C2CC[C@@]2(C)C1CC[C@@H]2O` (some centres undefined), the growth with SR leukemia was 15.1%; in the assay with RPMI-8226 leukemia, 0% (active); in the assay on OVCAR-5 ovarian it was -41.5% (active); in the assay on OVCAR-4 ovarian it was 65.2%; with SK-OV-3 ovarian, 24.1%; with IGROV1 ovarian, 25.3%. In addition, the growth in the assay with OVCAR-3 ovarian is 4.72% (active); with NCI/ADR-RES ovarian, -70.7% (active); in the assay with T-47D breast, 31.1%; in the assay on BT-549 breast, 23.4%; with MDA-MB-435 melanoma, -46.9% (active); with SW-620 colon it was 12.1%. The growth is 16.4% with MCF7 breast, 7.39% (active) with HCT-116 colon and 33.5% with KM12 colon.
